Most compounds without a hit are left out; they make up all but 2.4% or so of the library.
p97 inhibitor – human p97 ATPase inhibition; P55072; recombinant p97 ATPase, Kinase-Glo ATP luminescence, 3 h; inhibition, % at 8 µM; 220,000 tested, 0.42% active; AID 1481; in the data active = inhibition above about 15%;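 note: 0% = DMSO vehicle and 100% = wells lacking enzyme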
EP2 modulator – modulators of human EP2 prostaglandin E2 receptor | P43116 | EP2-expressing cells, cAMP HTRF FRET, PGE2 co-stimulation | induction, % at 25 µM | 260,000 tested, 0.83% active;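 active = compounds whose cAMP rise, as percent of the full-agonist control response, exceeds 60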;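 note: rat C6 glioma line stably carrying human EP2 under a CMV promoter; the protocol text gives 20 µM as final concentration; 100% = response of wells given 1 µM PGE2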
Target sequence (P43116 whole entry, looked up): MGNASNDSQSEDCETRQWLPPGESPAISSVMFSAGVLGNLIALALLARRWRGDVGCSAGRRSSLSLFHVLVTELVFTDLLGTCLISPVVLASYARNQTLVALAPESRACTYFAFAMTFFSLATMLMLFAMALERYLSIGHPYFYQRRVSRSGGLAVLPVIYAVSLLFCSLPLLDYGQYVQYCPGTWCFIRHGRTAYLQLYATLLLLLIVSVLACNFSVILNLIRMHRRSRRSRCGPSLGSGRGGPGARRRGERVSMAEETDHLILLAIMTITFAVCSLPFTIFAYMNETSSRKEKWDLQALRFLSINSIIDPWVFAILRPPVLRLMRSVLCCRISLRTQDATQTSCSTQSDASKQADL
Arbovirus inh – antivirals against arbovirus infection. 200,000 tested, 0.37% active. arbovirus infection cell-based antiviral screen. inhibition, % at 10 µM; in the data active = inhibition above about 30%
Hck-Nef inh – blocks Nef-activated human Hck kinase. inhibition, % at 20 µM. Recombinant Hck-YEEI plus Nef, Z-Lyte FRET kinase assay. P08631. 220,000 tested, 0.68% active;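 active = Hck-Nef kinase inhibition above about 50%, limit read from the data; inactive = inhibition below that limit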;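 note: 0% = DMSO with Hck plus Nef and 100% = Hck alone without Nef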
PGE2 EP2 inh – EP2 receptor (human) inhibition | inhibition, % at 25 µM | C6 glioma cells expressing human EP2, cAMP TR-FRET; cells stimulated with saturating PGE2 | P43116 | AID 1422 | 260,000 tested, 0.52% active;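 active = percent inhibition above 40 after rounding to a whole number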;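 note: rat C6 glioma host cells with rolipram phosphodiesterase inhibitor present; the protocol text gives 20 µM as final concentration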
* hit, by the source's call; · = no result shown; ! = not active in a repeat.

SMILES | p97 inhibitor | EP2 modulator | Arbovirus inh | Hck-Nef inh | PGE2 EP2 inh
Cc1cc(C)n(-c2cc(C(C)(C)C)nc3c(-c4ccccc4)cnn23)n1 | -4.2 | -0.3 | · | 18.8 | 3.8
Cc1ccnc(NC(=O)COc2cc(C)cc(C)c2C)c1 | · | 2.6 | · | · | 5.2
Cc1cccn2c(=O)c(C=NCc3ccco3)c(Nc3ccc(SC(F)F)cc3)nc12 | -0.1 | 23.1 | -19.0 | 4.2 | 4.2
Nc1sc2c(c1C(=O)c1ccc(Br)cc1)CCC2 | · | 78.1* | · | · | 9.5
O=C(Nc1ccc(S(=O)(=O)NCc2ccccc2)cc1)c1ccc(Br)o1 | -6.6 | -56.9 | -9.7 | -7.4 | 8.3
COc1ccc(CN(Cc2cccn2C)S(=O)(=O)c2ccc(C)cc2)cc1 | -1.6 | 72.3* | · | 14.0 | 7.2
CCOc1ccc2[nH]c(=O)c(CN(CC(C)O)C(=S)NCc3ccccc3)cc2c1 (stereo unspecified) | · | -65.9 | · | · | 21.1
O=C(Nc1ccccc1N1CCCCC1)c1cccs1 | -5.2 | 60.6* | 5.1 | 2.8 | 3.8
COc1ccccc1NC(=O)Cn1cnc2scc(-c3ccc(C)cc3)c2c1=O | · | -32.3 | · | · | 26.9
Cc1cc(NC(=O)S(=O)(=O)c2ccccc2)ccc1NC(=O)c1ccco1 | · | -17.2 | · | · | 4.5
COc1ccc2[nH]c(=O)c(CN(CC3CCCO3)C(=O)Nc3ccc(F)cc3)cc2c1 (stereo unspecified) | -6.0 | -45.0 | -22.4 | -1.3 | 41.0*
CO[C@@H]1/C=C\O[C@]2(C)Oc3c(C)c(O)c4c(O)c(c(CN5CCN(C)CC5)c(O)c4c3C2=O)NC(=O)C(C)=C/C=C\[C@@H](C)[C@@H](O)[C@H](C)[C@@H](O)[C@H](C)[C@H](OC(C)=O)[C@@H]1C | · | 27.6 | · | · | 40.0*
O=c1c2ccccc2c2ccccc2c(=O)n1-c1cc2c3ccccc3ccc2c2ccccc12 | · | 17.5 | · | · | 48.7*
C#CCNC(=O)C1=C[C@H](c2cn(C(C)=O)c3ccccc23)C[C@H](OCc2ccc(CO)cc2)O1 | 8.1 | -30.3 | 30.8* | -2.9 | 8.5
CCOC1(OCC)C(c2ccc(Cl)cc2)C(C#N)(C#N)C1(OCC)OCC (stereo unspecified) | -1.2 | 32.8 | 13.1 | 0.4 | ·
O=C1C2CCCCC2C(=O)N1Cc1ccccc1 (stereo unspecified) | 0.7 | -3.6 | -0.6 | 16.2 | 5.4
CCCCn1c2nc3ccccc3nc2c2c(=N)oc(C)nc21 | · | · | 13.2 | · | ·
CC(=O)Nc1ccc(S(=O)(=O)N2CCCCC2c2cccnc2)cc1 (stereo unspecified) | 2.7 | -5.0 | -1.4 | -1.8 | 6.0
COC(=O)C(CC(=O)O)NCc1ccco1 (stereo unspecified) | 8.0 | 8.2 | · | -4.0 | 6.5
Cc1ccc(-c2csc(NC(=O)c3cccc(S(=O)(=O)N4CCN(C)CC4)c3)n2)cc1 | -3.8 | -20.0 | 35.1* | 3.4 | 15.5
C=CCn1c(SCc2c(C)noc2C)nnc1C1COc2ccccc2O1 (stereo unspecified) | -1.4 | 30.7 | 71.0* | -1.3 | 7.7
C=CCn1c(=N)c(C(=O)OCC)cc2c(=O)n3cccc(C)c3nc21 | 4.6 | · | · | 172.4* | 17.8
CN(C)c1cccc(C(=O)N2CCC(O)(c3ccccn3)CC2)c1 | · | 15.0 | · | · | ·
O=C(C1CCCO1)N1CCC(Cn2nc(-c3ccco3)ccc2=O)CC1 (stereo unspecified) | · | -24.0 | · | · | ·
CCc1ccccc1-n1c(SCC(=O)N2CCCCC2)nnc1-c1cccnc1 | · | -43.8 | · | · | 8.2
SMILES | p97 inhibitor | EP2 modulator | Arbovirus inh | Hck-Nef inh | PGE2 EP2 inh
CC(=O)Nc1ccc(NC(=O)CSc2nc3ccccc3cc2C)cc1 | · | 1.6 | · | · | 11.1
COc1cc(C(=O)Nc2nc(-c3ccc(F)cc3)cs2)ccc1OCC(=O)N1CCOCC1 | 0.3 | -63.8 | 83.3* | 0.7 | 16.3
COc1ccc(N2C3=C(C(=O)CC(C)(C)C3)C(c3cnn(C)c3)C3=C2CC(C)(C)CC3=O)cc1 | 2.0 | -2.6 | · | 55.4* | 20.5
O=C(CSc1nc2ccccc2c(=O)[nH]1)Nc1ccc(C(=O)O)cc1 | 8.4 | 37.7 | 11.3 | 10.4 | 4.4
COc1ccc(Cc2ccc3[nH]c(=O)cc(C)c3c2)cc1S(=O)(=O)O | · | 20.4 | · | · | 39.8*
O=C1NC(=O)N(c2ccc(F)cc2)C(=O)/C1=C/c1ccco1 | · | -120.2 | · | · | 53.3*
C[C@H](NCCN(C)C)[C@@H]1CC[C@@H]2[C@H]3CCc4cc(O)ccc4[C@@H]3CC[C@]21C | · | -32.9 | · | · | 53.0*
O=C(COc1ccccc1)Nc1ccccc1N1CCCCC1 | -3.1 | 63.8*! | -20.0 | 4.8 | 11.4
COCCn1c(-c2ccc(OC)cc2)cnc1SCC(=O)Nc1ccc(OC)cc1OC | -2.3 | -9.5 | 2.6 | 2.9 | 7.1
Cc1ccc2cc(CN(Cc3ccccc3)Cc3nnnn3C3CCCC3)c(=O)[nH]c2c1 | -8.7 | 61.5* | -28.6 | -1.6 | 5.7
O=c1c2ccccc2sn1-c1ccccc1 | -0.4 | -34.8 | -41.4 | 96.3* | 117.9*
CN1C(C(=O)Nc2ccccn2)=C(O)c2ccccc2S1(=O)=O | 10.5 | 53.5 | 13.3 | 0.8 | 13.1
O=c1oc(/C=C/c2ccco2)nc2sc3c(c12)CCC3 | -6.2 | 16.0 | 63.4* | -1.0 | ·
Cc1cccc(NC(=O)CSc2nc3sc4c(c3c(=O)[nH]2)CCCC4)c1C | · | -13.2 | · | · | 45.2*
CC(C)(C)C1=CC=C(C(C)(C)C)C(=O)C1=O | -5.5 | -47.4 | · | -20.4 | 101.5*
COc1ccc(CCNCC(O)c2ccccc2)cc1 (stereo unspecified) | 4.7 | 2.0 | 31.5* | 17.0 | 9.6
CC(C)Cn1c(=O)[nH]c(=O)c2c(C(F)(F)F)cc(-c3ccccc3)nc21 | -1.4 | 65.7* | · | 19.5 | 4.6
Cc1ccc(-c2nn(C(C)(C)C)c3ncnc(NS(=O)(=O)c4ccc([N+](=O)[O-])cc4)c23)cc1 | 5.6 | 61.5* | -1.5 | 46.2 | 10.8
CCSc1nc2sc3c(c2c2nnc(SCC(=O)NCc4ccco4)n12)CCCC3 | -0.9 | · | · | -0.2 | 49.4*
CCN(CC)CCCNC(=O)CCC(=O)Nc1ccc2nc(N3CCC(C)CC3)cc(C)c2c1 | -1.6 | -4.4 | -13.2 | 87.6* | 6.3
NNc1ncnc2c1cnn2-c1ccccc1 | -6.7 | -34.4 | -15.4 | 2.7 | -4.4
CCOc1ccc(CN2CCN(C(=O)c3cccc(OC)c3OC)CC2)cc1 | · | -6.5 | · | · | 8.2
Cc1ccc(NC(=O)c2cccc(C(=O)OC(C)C)n2)c(Br)c1 | 1.3 | 62.2* | -9.1 | 31.7 | 6.5
CCCCn1c(SCc2cccc([N+](=O)[O-])c2)nc2ccsc2c1=O | -2.7 | 13.0 | 34.4* | -0.2 | 5.4
Nc1ccc(Sc2ccc([N+](=O)[O-])cc2)cc1 | 0.4 | -58.0 | -0.1 | -23.0 | 7.1
COc1ccc(C2C(C#N)=C(N)OC3=C2C(=O)CC(C)(C)C3)cc1Cl (stereo unspecified) | · | -4.0 | · | · | 9.0
Cc1[nH]n(-c2ccccc2)c(=O)c1C(c1ccc(O)c([N+](=O)[O-])c1)c1c(C)[nH]n(-c2ccccc2)c1=O | 14.6* | · | · | -1.4 | 19.2
COc1cccc(Cn2c(-c3nonc3N)nc3ccccc32)c1 | 2.9 | 64.5* | -21.6 | 1.3 | 3.4

Assay outcomes: PubChem, several laboratories
